# Measurements from PubChem BioAssay (NCI).
# Compounds without any hit were thinned out: in the full panel of roughly 83,000, 20% have a hit.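 Plates (96-well) were seeded with cells, treated with compound at one concentration, and incubated for 48 hours before percent growth was determined.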 Unmarked numbers belong to inactive results. The source made the active and inactive calls. How the source made its calls: active means growth percent below 10; inactive means the rest.
# Tested on: NCI-H23 lung
# Assay: NCI-60 one-dose screen, 48 h (100 = growth as untreated, 0 = no growth, -100 = all killed)
# Details: 10 µM unless noted
row,SMILES,growth
1,C=CCn1c(SCC(=O)Nc2ccc(C(=O)/C=C/c3ccc(OC)cc3)cc2)nnc1-c1ccccc1,94.2%
2,COc1cc2ncnc(Nc3ccc(F)c(Cl)c3)c2cc1OCC(=O)N1CCN(c2ccc(F)cc2)CC1,97%
3,Cc1ccc2nc(Cl)c(Cn3nnnc3SCc3ccccc3)cc2c1,91.8%
4,CN1CCN(CCOc2ccc(-c3cnc4c(-c5ccc(C(F)(F)F)cc5)cnn4c3)cc2)CC1,48.5%
5,C/C(C=O)=C\c1ccc2c(c1)OCO2,102%
6,Cc1ccc(O)c(NC(=O)c2ccc(CNc3ccnc(C(F)(F)F)c3)cc2)c1,81.1%
7,O=C1/C(=C/c2ccc(C(F)(F)F)cc2)COc2ccc(O)c(O)c21,38%
8,O=C(N/N=C/c1ccc(O)cc1O)c1ccc(Nc2ccnc(C(F)(F)F)c2)cc1,52.4%
9,O=c1[nH]c(-c2ccc(Cl)cc2)cn1-c1ccc(-n2cc(-c3ccc(Cl)cc3)[nH]c2=O)cc1,95.9%
10,CC1O[C@@H]2C[C@@](O)([C@H]1O)n1c3ccccc3c3c4c(c5c6ccccc6n2c5c31)C(=O)NC4=O (stereo partly drawn),33.7%
11,COC1=CC(c2ccc[nH]2)=N/C1=C\c1[nH]c(C)c(CC(=O)OCc2ccccc2)c1C,6.16% (active)
12,NC(=O)c1ccc(NC(=O)c2oc3ccccc3c2-c2cnn(-c3ccccc3)c2)cc1,-21.9% [50 µM] (active)
13,CCOC(=O)N1CCN(S(=O)(=O)c2oc(-c3ccc(Cl)cc3)nc2C#N)CC1,75.9%
